Source: PubChem BioAssay
AHR activator – activators of human aryl hydrocarbon receptor; AHR-responsive luciferase reporter cells, luminescence; activation, % at 5 µM; hit rate 2.5% among 320,000; AID 2796; in the data active = activation above about 47%
HIF act – HIF pathway transcriptional activation. U2OS HRE-luciferase reporter, luminescence; normalized: DMSO 0%, desferrioxamine 100%. activation, % at 7.5 µM (by protocol). hit rate 0.32% among 300,000. AID 1910;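 active = mean activation of at least 10% of the iron chelator positive control signal, with at least half of replicates also reaching 10%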
Yeast superoxide – yeast age-related superoxide inhibition as caloric restriction mimetic; AID 2690; superoxide response (% of plate mean), % at 10 µM; S. cerevisiae aged cells, superoxide DHE fluorescence; hits give low values; hit rate 0.18% among 330,000;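 active = superoxide response under a set limit, about three screen SD below normal, cut at about 65% in these data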;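 also: yeast aged for seven days with compound at 30 °C before DHE staining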
sPLA2-III inh – Inhibits HGIII-sPLA2 liposome hydrolysis, primary screen. hit rate 0.56% among 370,000. inhibition, % at 12.2 µM. AID 743126. Q9NZ20. QFRET BODIPY PC-A2 liposome hydrolysis, fluorescence;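 active = inhibition above mean plus 3 SD of compounds lying within the high and low control bounds, cut at about 19% in these data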
PLCg1 inh – inhibitors of human phospholipase C gamma1; AID 720700; P19174; purified PLC-gamma1, fluorogenic substrate, fluorescence; hit rate 0.84% among 370,000; inhibition, % at 12.2 µM; in the data active = inhibition above about 9.5%
PLC-beta3 inh – inhibitors of human phospholipase C beta3 | Q01970 | Purified PLC-beta3, fluorogenic substrate, fluorescence | inhibition, % at 12.2 µM | hit rate 0.18% among 370,000 | AID 720704; in the data active = inhibition above about 11%
Of the large screens only hits and unclear results are named; the others gave an inactive call. Hits are enriched below; roughly 3.9% of the tested compounds scored in any of these assays.

CC(C)c1ccc(NC(=O)CCNS(=O)(=O)c2cccc3nonc23)cc1	PLCg1 inh 13.5
CCC(=O)Nc1c(C(=O)N2CCN(c3ccccn3)CC2)cnn1-c1ccc(Cl)cc1	none
O=C(/C=C\c1ccccc1OC(=O)c1ccccc1F)c1cc2ccccc2o1	AHR activator 59.0
O=C(CSc1nc2ccccc2o1)N1N=C(c2cccs2)CC1c1ccc(F)cc1 (stereo not given)	none
COc1ccc(NC(=O)CN(C)C(=O)c2cn(-c3ccccc3)nc2-c2cccnc2)cc1	none
Cc1c(O)ccc(/C=N/Nc2ncccc2[N+](=O)[O-])c1O	none
COC(=O)C1=C(C)N(Cc2cccc(C(F)(F)F)c2)C(=NCc2ccc3c(c2)OCO3)NC1c1ccc(Cl)cc1 (stereo not given)	none (no result: AHR activator, HIF act, Yeast superoxide)
COC(=O)CCCC1=CC2=CC(=O)C(C)(OC(=O)c3cccs3)C(=O)C2=CN1Cc1ccc2c(c1)OCO2 (stereo not given)	HIF act 18.7
COCc1c(C(=O)Nc2ccc(Cl)cc2F)oc2ccccc12	AHR activator 71
Cc1ccc(C)c(S(=O)(=O)N2CCCOC2CNC(=O)C(=O)NCCc2ccccc2)c1 (stereo not given)	none
CCCC(O)(c1ccccc1)C(CN1CCOCC1)c1ccccc1 (stereo not given)	none
Cc1cc(C)cc(NC(=O)c2sc3nc(C)cc(C)c3c2N)c1	none
CCCC(=O)Nc1cc(-c2nnc(OC)c3ccccc23)ccc1N1CCCCC1	none (no result: sPLA2-III inh, PLCg1 inh, PLC-beta3 inh)
CC(C)OP(=O)(O)C(C)NC(=O)OCc1ccccc1 (stereo not given)	none (no result: AHR activator, HIF act, Yeast superoxide)
CCn1c2ccc(Cl)cc2c2nc3ccccc3nc21	AHR activator 52.9
Oc1ccccc1C=NN1CCN(Cc2ccccc2)CC1	none (no result: AHR activator, HIF act, Yeast superoxide)
COc1cccc(C(=O)Nc2ccc(NC(=O)C3C4C=CC(C4)C3C(=O)O)cc2)c1 (stereo not given)	AHR activator 73
Cc1c(C(=O)NCCCn2ccnc2)oc2ccccc12	AHR activator 58.9
Cc1onc(C(=O)N2CCN(C(c3ccccc3)c3ccccc3)CC2)c1Br	none (no result: AHR activator, HIF act, Yeast superoxide)
O=C(N/N=C/c1ccc(N2CCOCC2)c([N+](=O)[O-])c1)c1ccc(F)cc1	none
Clc1nccnc1N/N=C/c1ccc(Br)cc1	AHR activator 63
CCOc1ccc(-c2nnc(-c3ccncc3)o2)cc1	AHR activator 60.9
FC(F)(F)c1nc2ccccc2c2nc3ccccc3n12	AHR activator 50
CSc1c(CC(=O)Nc2ccccc2)n(C)c2ccccc12	AHR activator 58
C[C@H]1[C@@H](N(C)Cc2cccs2)CC[C@@]23CCCN2C(=O)CCC[C@@H]13	none (no result: AHR activator, HIF act, Yeast superoxide)
O=C(Nc1nccs1)c1ccccc1Br	none
CSc1ccc(C#N)cc1NC(=O)c1ccc(Cl)cc1Cl	AHR activator 59
C[n+]1c2n(c3ccccc31)N=C(c1ccc(-c3ccccc3)cc1)CS2	AHR activator 53
Cc1ccc2c(c1)C1CS(=O)(=O)N(Cc3ccc(F)cc3)CN1C2 (stereo not given)	none (no result: AHR activator, HIF act, Yeast superoxide)
CCn1c2ccccc2c2cc(NS(=O)(=O)c3ccccc3C)ccc21	AHR activator 73
COc1c(Br)cc(Br)cc1/C=N/NC(=O)c1ccncc1	AHR activator 57
Cc1cccc(S(=O)(=O)N/N=c2\sc3ccccc3n2C)c1	AHR activator 66.4
O=C(N/N=C/c1c(-c2ccccc2)[nH]c2ccccc12)c1cccnc1	AHR activator 73.5
O=C(NCCCn1ccnc1)c1cc2ccccc2o1	none
COc1cccc(NC(=S)NC2CC(C)CC(C)(C)C2)c1 (stereo not given)	none (no result: AHR activator, HIF act, Yeast superoxide)
Cc1ccc(C)c(NC(=O)C(OC(=O)c2cnc(C)cn2)c2ccccc2)c1 (stereo not given)	AHR activator 70
COc1cc2c(cc1NC(=O)Nc1ccc(F)cc1)oc1ccccc12	AHR activator 66
O=C(O)CC1(CC(=O)Nc2ccc3c(c2)C(=O)OC3)CCCCC1	none
O=C(O)C(C1CCCCC1)C1(O)CCCC1 (stereo not given)	none (no result: AHR activator, HIF act, Yeast superoxide)
CCCCCCN(C(=O)CCCCCN1C(=O)NC(c2ccc(-c3ccccc3)cc2)C(C(=O)OCc2ccccc2)=C1C)C(C(=O)NCCCC)c1cccc(C(=O)OC)c1 (stereo not given)	none (no result: AHR activator, Yeast superoxide)
C=CCn1c(=O)c(C(=O)Nc2ccccc2O)c(O)c2ccccc21	AHR activator 63
O=[N+]([O-])c1ccc(O)c(C=NNc2ccc(S(=O)(=O)O)cc2)c1	none (no result: AHR activator, HIF act, Yeast superoxide)
Cc1cc2nc(-c3ccccc3O)[nH]c2cc1C	none (no result: AHR activator, HIF act, Yeast superoxide)
